From PubChem
Shown are actives, neighbours in structure and some others; about 3.8% of the full set was active somewhere.
PfHsp90 set2: growth inhibition of yeast expressing Plasmodium Hsp90 | S. cerevisiae expressing PfHsp90, BacTiter-Glo ATP, 48 h; yeast lacking PDR1 and PDR3 efflux regulators | inhibition, % at 9.4 µM | 310,000 compounds, 0.32% hits;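 active = every replicate shows inhibition above about 80%, whatever the replicate mean, limit read from the data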;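 also: 0% = DMSO neutral controls and 100% = 20 µM radicicol positive controls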
TIM10 inh: inhibits growth of TIM10 yeast strain. 330,000 compounds, 1.4% hits. S. cerevisiae TIM10 strain growth, BacTiter-Glo luminescence, 24 h. inhibition, % at 10 µM;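 active = inhibition of 40% or more at the single tested concentration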;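 also: wild-type TIM10 isogenic control strain grown at permissive 25 °C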
tim23-1 inh: tim23-1 yeast growth inhibition; AID 463212; S. cerevisiae tim23-1 growth, BacTiter-Glo luminescence, 24 h; 330,000 compounds, 1.3% hits; inhibition, % at 20 µM;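 active = growth inhibition of the mutant yeast at or above 50%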;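 also: temperature-sensitive mutant grown at 25 °C; plate controls were DMSO-treated mutant yeast for no effect and medium wells lacking yeast for full effect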
tim10-1 inh: growth inhibitors of tim10-1 mutant yeast | S. cerevisiae tim10-1 ts strain growth, BacTiter-Glo, 24 h | inhibition, % at 20 µM | 330,000 compounds, 2.2% hits | AID 463190;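 active = inhibition of at least 40%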;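 also: mutant grown at 25 °C; 0% = DMSO wells with yeast and 100% = wells holding no yeast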
Beta2AR agonist: agonists of human beta-2 adrenergic receptor inducing internalization; P07550; Am2.2-beta2AR cells, FAP receptor internalization, flow cytometry; response, % (concentration not given with the values); 340,000 compounds, 0.43% hits; AID 504454;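 active = response above a set limit, near 3 SD of response in nonfluorescent compounds, cut at about 42% in these data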
Target sequence (P07550 whole entry, looked up): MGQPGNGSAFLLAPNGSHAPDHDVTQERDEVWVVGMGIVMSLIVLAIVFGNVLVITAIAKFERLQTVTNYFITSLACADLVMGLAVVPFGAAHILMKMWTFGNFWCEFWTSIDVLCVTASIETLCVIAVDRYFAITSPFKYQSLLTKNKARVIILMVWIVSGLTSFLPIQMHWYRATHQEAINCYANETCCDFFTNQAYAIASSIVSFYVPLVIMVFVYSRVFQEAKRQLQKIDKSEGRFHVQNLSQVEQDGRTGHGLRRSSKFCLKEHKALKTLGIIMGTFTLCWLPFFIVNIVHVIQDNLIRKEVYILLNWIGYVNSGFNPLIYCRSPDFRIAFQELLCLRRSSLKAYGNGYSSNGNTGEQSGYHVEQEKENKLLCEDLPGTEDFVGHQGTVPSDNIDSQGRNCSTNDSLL
tim10-1 conf: tim10-1 yeast growth inhibition, confirmed | shares compounds with tim10-1 inh | S. cerevisiae tim10-1 ts strain growth, BacTiter-Glo, 24 h | AID 463213 | inhibition, % at 20 µM | 7,400 compounds, 56% hits;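 active = inhibition of yeast growth at or above a set limit in either of two repeat tests at 20 µM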;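 also: tim10-1 mutant grown at permissive 25 °C to find synthetic lethal compounds; 0% = DMSO yeast wells and 100% = medium wells without yeast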
tim10 confirm: TIM10 yeast growth inhibition, confirmed. shares compounds with TIM10 inh. inhibition, % at 10 µM. AID 463215. S. cerevisiae tim10 strain growth, BacTiter-Glo luminescence, 24 h. 4,600 compounds, 63% hits;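 active = inhibition of yeast growth at or above a set limit in either of two replicates at 10 µM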;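 also: this counterscreen used the strain with wild-type TIM10; 0% = yeast with DMSO and 100% = medium wells lacking yeast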
tim23-1 confirm: confirmation of tim23-1 mutant yeast growth inhibitors. shares compounds with tim23-1 inh. inhibition, % at 20 µM. S. cerevisiae tim23-1 growth, BacTiter-Glo luminescence, 24 h. AID 463218. 4,400 compounds, 83% hits;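 active = inhibition above about 39% in either of two replicate wells at 20 µM, limit read from the data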;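 also: temperature-sensitive tim23-1 mutant grown at 25 °C; 0% = DMSO wells with yeast and 100% = medium wells without yeast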
Starred values were filed as active, the others as inactive; . = no result given.

SMILES	PfHsp90 set2	TIM10 inh	tim23-1 inh	tim10-1 inh	Beta2AR agonist	tim10-1 conf	tim10 confirm	tim23-1 confirm
COc1ccc(-c2cn3c(C)c(C(=O)N4CCN(c5ccccc5F)CC4)sc3n2)cc1	9.8	36.3	55.9*	55.5*	18.3	54.5*	.	66.8*
CC(C)(C)c1ccc(NC(=O)N2CCCN(c3ccc([N+](=O)[O-])cn3)CC2)cc1	5.8	43.1*	60.7*	43.1*	10.2	50.0*	42.2*	56.7*
CCOc1c(Br)cc(/C=C(\C#N)C(=O)NC2CC2)cc1OC	19.5	56.2*	86.6*	84.7*	-0.6	77.7*	66.8*	83.6*
Cc1ccc(-c2csc(NC(=O)c3ccc(F)cc3)c2C(=O)O)cc1	34.4	82.3*	77.2*	81.2*	8.1	81.7*	94.2*	88.4*
COc1ccc(N2CCCC2)c(NC(=O)c2ccc([N+](=O)[O-])o2)c1	-7.0	70.6*	68.3*	62.1*	2.2	51.5*	79.7*	42.6*
CCc1ccc(-c2ccc3nnc(SCC(N)=O)n3n2)cc1	-14.7	15.3	14.5	22.6	-8.3	.	.	.
COc1ccc2oc(/C=C/N(C)C)c(C(=O)c3ccc(Cl)cc3)c2c1	111.6*	28.5	50.1*	44.6*	3.3	21.1	.	50.8*
COc1ccc2noc3c2c1C(=O)c1ccccc1-3	0.2	38.9	68.8*	60.8*	-555.0	70.7*	.	72.2*
Cc1cc(C)c2sc(NC(=O)C3CC3)nc2c1	21.7	42.3*	61.0*	46.6*	-11.3	31.7*	34.3*	64.8*
Cc1ccccc1C(=O)NNC(=O)C1CC(=O)N(c2ccc3c(c2)OCCO3)C1 (stereo unspecified)	6.6	2.6	2.1	1.7	0.8	.	.	.
COc1ccc(-c2nc(CS(=O)(=O)CC(=O)NCCCN3CCN(C)CC3)c(C)o2)cc1	-19.2	-0.7	9.5	2.5	-3.9	.	.	.
Cc1ccc(/C(N)=N/OC(=O)c2ccc(F)cc2)cc1	14.3	66.6*	67.6*	58.7*	-10.7	54.8*	68.8*	65.0*
O=C(Nc1ccccc1C(=O)N/N=C/c1ccncc1)c1ccccc1	55.0	62.4*	77.0*	68.3*	-8.1	68.3*	35.5*	70.2*
Cn1cc(-c2ccccc2C(=O)O)c(=O)c2cc(Cl)ccc21	16.4	-2.1	-5.4	0.6	5.6	.	.	.
COc1ccccc1NC(=S)N1CCN(c2ccccn2)CC1	1.3	-5.9	0.5	12.2	-8.1	.	.	.
O=C(Nc1nc2cc3c(cc2s1)OCCO3)c1ccco1	53.4	43.2*	75.0*	48.7*	-11.1	41.1*	40.6*	60.0*
CCOc1ccc(C(C)(C)C)cc1S(=O)(=O)N1CC(C)OC(C)C1 (stereo unspecified)	-12.6	32.0	55.0*	43.6*	20.4	27.9	.	42.1*
CCN(c1ccccc1)S(=O)(=O)c1cccc(C(=O)N(C)CC(=O)Nc2ccc(F)c(F)c2F)c1	-4.3	.	.	.	-1.3	.	.	.
Cc1cc(=O)oc2c(C(=O)/C=C\c3cccs3)c(O)ccc12	-70.4	55.7*	73.2*	53.8*	1.0	79.5*	64.1*	66.3*
CC(C)(C)CC(=O)Nc1nnc(SCC(=O)N2CCCCC2)s1	-49.0	6.7	15.7	-0.8	-2.6	.	.	.
N#CC(=C1C=CC(=NO)C(Cl)=C1)c1ccc(Cl)cc1	-36.9	.	.	.	0.2	.	.	.
C=C1CCc2c([nH]c3ccc(OCC(C)C)cc23)C1=O	-8.0	37.5	58.8*	47.3*	15.0	22.7	.	57.0*
CC(C)(C)Nc1c([N+](=O)[O-])c(=O)sc2ccccc12	1.2	59.6*	71.3*	54.6*	-0.6	52.8*	48.6*	68.6*
O=C(O)CCSc1ccc([N+](=O)[O-])cc1[N+](=O)[O-]	26.8	7.1	51.4*	43.6*	-2.7	30.2*	.	53.5*
CC1CCC(=C(C#N)C(=O)Nc2cccc(Cl)c2)CC1 (stereo unspecified)	-20.6	34.6	59.8*	45.2*	4.2	42.1*	.	51.3*
SMILES	PfHsp90 set2	TIM10 inh	tim23-1 inh	tim10-1 inh	Beta2AR agonist	tim10-1 conf	tim10 confirm	tim23-1 confirm
CC1CCCC(C)N1C(=O)c1cccc2c1-c1ccccc1/C2=N/O (stereo unspecified)	-3.2	25.6	50.0*	42.5*	-5.5	38.9*	.	43.9*
Cc1ccc(N=Cc2c(C)[nH]n(-c3nc4ccccc4[nH]3)c2=O)cc1	91.2*	43.8*	65.3*	62.4*	14.2	59.5*	-11.4	67.7*
O=Cc1ccc(OCc2cn(CC(=O)c3ccc(O)cc3)nn2)cc1	-35.9	.	.	.	-7.2	.	.	.
COCCCN(C(=O)CSCC(=O)Nc1ccc(C)cc1)c1c(N)n(Cc2ccccc2)c(=O)[nH]c1=O	-14.1	.	.	.	-23.3	.	.	.
O=c1c2c(-c3cccs3)csc2ncn1-c1ccc(Br)cc1	.	17.4	59.3*	41.9*	-17.3	35.4*	.	47.5*
CN(C(=O)CN1C(=O)/C(=C/c2ccccc2F)SC1=S)C1CCS(=O)(=O)C1 (stereo unspecified)	-3.3	-13.0	-12.3	-2.8	-7.4	.	.	.
Cc1cc(NC(=O)c2ccc3c(c2)C(=O)N(CC(C)C)C3=O)no1	7.4	-16.7	-3.8	-17.7	-8.2	.	.	.
O=C(Nc1scc(-c2ccccc2)c1C(=O)O)c1ccc(F)cc1	38.8	60.3*	84.8*	67.0*	0.4	71.8*	45.4*	86.5*
CCCOc1ccc(N)cc1N	-19.6	21.8	56.5*	49.7*	-152.4	18.9	.	36.0
O=C(Nc1ccc2oc(-c3cccnc3)nc2c1)c1ccc2c(c1)OCCO2	-9.3	-31.0	-33.6	-3.7	-4.0	.	.	.
COc1cccc(-n2cnc3scc(-c4cccs4)c3c2=O)c1	2.2	27.9	51.7*	43.0*	-3.4	42.0*	.	49.8*
CN(C(=O)c1cccc(NC(=O)Cc2ccc(NC(=O)C3CCN(C(=O)C4CCCC4)CC3)cc2)c1)C1CCCC1	13.7	.	.	.	-3.2	.	.	.
CCC(C)(C(=O)NC1CCCC1)N(Cc1cccs1)C(C)=O (stereo unspecified)	-0.9	16.8	6.6	12.7	-2.6	.	.	.
Cc1[nH]c(C)c(S(=O)(=O)N2CCN(c3ccccc3F)CC2)c1C(=O)N1CCCCC1	16.1	2.8	-7.1	0.8	1.4	.	.	.
O/N=C/c1cc(Br)ccc1OCc1ccc(F)cc1	-27.9	33.2	59.5*	41.2*	-1.5	34.2*	.	31.4*
CS(=O)(=O)NCCSCc1c(Cl)cccc1Cl	-8.9	-7.8	16.7	10.5	1.7	.	.	.
COc1ccc(-c2csc(NC(=O)Cc3cccc4ccccc34)c2C(=O)O)cc1	21.6	.	.	.	5.1	.	.	.
CC(=O)NC1Sc2ccccc2N=C1c1ccccc1 (stereo unspecified)	-25.6	42.0*	73.1*	42.8*	6.8	53.6*	56.5*	79.0*
